# Source: PubChem BioAssay AID504332 (National Center for Advancing Translational Sciences (NCATS), 2011)
# Hit rate of the full screen: of about 350,000 compounds, about 31,000 (8.9%) were called active. About 15% were inconclusive and are not listed. Many of the other results were omitted from the sample, so actives are more common in it than they were. Unmarked numbers belong to inactive results. The call rests on the fitted dose curve; in most records, active means well fitted inhibition curve with a large enough effect; inconclusive means small, poorly fitted or top-dose-only effect; inactive means no such curve, though single readings can be large or run the other way.
# Target: Histone-lysine N-methyltransferase EHMT2 (Homo sapiens) (UniProt Q96KQ7)
# Sequence (Q96KQ7 913-1193 limits assumed): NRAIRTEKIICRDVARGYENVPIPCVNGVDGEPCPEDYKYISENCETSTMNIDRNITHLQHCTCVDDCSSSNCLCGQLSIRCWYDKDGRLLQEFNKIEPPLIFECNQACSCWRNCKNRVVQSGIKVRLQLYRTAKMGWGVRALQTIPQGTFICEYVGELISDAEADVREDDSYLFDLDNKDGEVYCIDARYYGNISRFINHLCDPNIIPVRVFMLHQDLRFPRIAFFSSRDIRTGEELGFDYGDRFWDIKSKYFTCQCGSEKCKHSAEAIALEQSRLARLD
# Test: qHTS Assay for Inhibitors of Histone Lysine Methyltransferase G9a; further: nearly all actives have a fitted effect of over 75% in size
# Conditions: G9a H3K9 monomethylation, AlphaScreen, 2 h; series mostly up to 59 µM; activity, negative = inhibition: at the top concentration
# Procedure, shortened: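 AlphaScreen read-out: biotin-H3K9 peptide (500 nM) methylation by 20 nM enzyme with 20 uM SAM, 2 h at room temperature after 15 min compound preincubation; anti-monomethyl H3K9 antibody plus donor/acceptor beads, 10 min dark.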
# On the % scale 0 is the no-effect control and ±100 the full control effect; potency means the concentration at half of the fitted maximal effect.
SMILES,"activity, negative = inhibition",Potency
COc1ccc(NC(=O)C2CCN(c3ccc(Sc4ccc(C)cc4)nn3)CC2)c(OC)c1,-3.36%,
O=C(Nc1cccc2cccnc12)c1cccc(N2C(=O)CCC2=O)c1,1.61%,
CCc1c(C)nc(N2CCN(Cc3ccccc3)CC2)[nH]c1=O,-41.6% [at 12.7 µM],
Cc1nccn1CC(=O)N/N=C/c1ccc(O)c(O)c1,,7.08 µM (active)
O=C(COC(=O)Cn1cnc2ccccc2c1=O)NCc1ccccc1Cl,-6.99% [at 102 µM],
O=C1C(Cl)=C(N2CCOCC2)C(=O)N1c1ccccc1,3.23% [at 2.33 µM],
C[n+]1cc(-c2ccccc2)oc1-c1ccccc1,,50.1 µM (active)
COC(=O)c1cc(S(=O)(=O)NCC2CCN(Cc3ccc(Cl)cc3)CC2)cn1C,13.6% [at 102 µM],
C=CCNC(=S)N/N=C/c1ccc(C)s1,72.7% [at 12.7 µM],
Cc1cc(N=Nc2ccc3ccccc3c2)ccc1O,,35.5 µM (active)
COc1ccc(Cc2nnc(NS(=O)(=O)Cc3ccccc3)s2)cc1,-8.52%,
S=c1[nH]nc(COc2ccccc2)n1-c1ccccc1,,2.51 µM (active)
O=C(CCCCn1c(=O)c2ccccc2n(CC(=O)Nc2cccc(C(F)(F)F)c2)c1=O)NCc1ccc2c(c1)OCO2,-4.83%,
CC1Cc2cc(/C(O)=C3\C(=O)C(=O)N(CCN4CCOCC4)C3c3ccccc3F)ccc2O1 (configuration not stated),10%,
COc1cccc(N2CC(NS(=O)(=O)c3cccs3)CC2=O)c1 (configuration not stated),4.26% [at 102 µM],
CCc1ccc(N2C(=O)CN(S(=O)(=O)CC)CC2(C)C(=O)NC2CCCCC2)cc1 (configuration not stated),4.02%,
Cn1c(=O)n(C)c2cc(C(=O)Nc3ccc4c(c3)OCO4)ccc21,-4.52% [at 102 µM],
O=C(COC(=O)C1(c2ccc(F)cc2)CCCC1)N1CCNC1=O,19.8% [at 12.7 µM],
O=C(c1cccs1)c1cn(CCOc2ccc(Cl)cc2)c2ccccc12,-2.07%,
CCn1c(COc2cccc(OC)c2)nnc1SCC(=O)N1CCOCC1,8.24% [at 102 µM],
O=C(c1ccncc1)N1CCN(c2ccc3ccccc3n2)CC1,25% [at 12.7 µM],

SMILES,"activity, negative = inhibition",Potency
CCOC(=O)N1CCc2c(sc3c2C(=O)NC(c2ccccc2F)N3)C1 (configuration not stated),0.769%,
Cc1csc2nc(COc3ccc(NC(=O)COc4ccccc4)cc3)cc(=O)n12,-2.98%,
Cc1cccc(OCCC(=O)OCc2csc(CC(=O)Nc3ccccc3C)n2)c1,-6.68% [at 12.7 µM],
CCOC(=O)c1c(NC(=O)c2ccc(S(=O)(=O)N(CC)CC)cc2)sc2c1CCCCC2,8.61%,
Cc1cccc(NC(=O)c2sc3nc(N4CCOCC4)c4c(c3c2N)CCCC4)c1,6.18% [at 0.501 µM],
Cc1c(NC(=O)C(C)(C)C)cccc1-c1nc2ccccc2s1,2.75%,
S=c1[nH]c2ccccc2c2ccccc12,,8.91 µM (active)
Cc1ccc2cc(C#N)c(NCCNC(=S)NCCCN3CCOCC3)nc2c1,,39.8 µM (active)
O=C1CCC(C(=O)N2CCN(c3ccccc3Cl)CC2)CN1CC1CCCCC1 (configuration not stated),0.955%,
COc1ccc(CCNC(=O)c2ccc3c(c2)sc2nc(-c4ccc(C)cc4)cn23)cc1OC,5.17%,
COc1ccc(OC)c(-c2csc(NC(=O)COC(=O)C3CC3)n2)c1,-10.3%,
COc1ccccc1C(=O)Nc1c(C(=O)Nc2ccc(C)cc2)oc2ccccc12,-5.27%,
CCOc1ccccc1C(=O)Nc1ccc(S(=O)(=O)N2CCCCC2c2cccnc2)cc1 (configuration not stated),5.63%,
Cc1ccc(CC(=O)N(C)CC(=O)N(CC(C)C)c2c(N)n(CC(C)C)c(=O)[nH]c2=O)cc1C,10.8% [at 2.33 µM],
CCOC(=O)c1cc2c(=O)n3ccccc3nc2n(CC2CCCO2)c1=NC(=O)c1ccccc1F (configuration not stated),10.2%,
Cc1cccc2nc(-c3ccc(Cl)s3)c(Nc3ccc4c(c3)OCCO4)n12,,10 µM (active)
CCCCC(CC)CNC(=O)C1CCN(S(=O)(=O)c2cccc3nsnc23)CC1 (configuration not stated),3.29%,
Cc1cc(NC(=O)COc2ccc([N+](=O)[O-])cc2)no1,-2.93% [at 12.7 µM],
CCCCNC(=O)CSc1nc2ccc(NC(=O)CSc3nnc(N)s3)cc2s1,,2 µM (active)
Cc1ccc(C(=O)OCC(=O)Nc2ccc(Cl)cn2)cc1S(=O)(=O)N1CCOCC1,-29% [at 102 µM],
Brc1ccc(-c2csc(N/N=C/c3ccc4c(c3)OCO4)n2)cc1,,3.55 µM (active)

SMILES,"activity, negative = inhibition",Potency
CC(=O)Cc1nsc(NC(=O)c2ccc(Cl)cc2Cl)n1,-27.6% [at 102 µM],
Cc1occc1-c1nnc(SCC(=O)NC2CCCCC2)o1,9.17% [at 12.7 µM],
O=C(CCNS(=O)(=O)c1ccccc1C(F)(F)F)Nc1ccncc1,-8.2% [at 12.7 µM],
NS(=O)(=O)c1ccc(CNC(=O)c2cccc(S(=O)(=O)N3CCc4ccccc43)c2)cc1,15.2% [at 2.33 µM],
CCOC(=O)c1c(C)[nH]c2c1-c1ccccc1C(=O)C2=O,-9.77%,
CCc1ccc(NC2Nc3cc(C)nn3S2)cc1 (configuration not stated),,1 µM (active)
Cc1cc2oc(=O)cc(CN3CCN(Cc4ccccc4)CC3)c2cc1C,8.68% [at 102 µM],
CC(C)N(Cc1nnc(-c2ccc(Cl)cc2)o1)C(=O)C1=COCCO1,-1.89% [at 102 µM],
O=C(CNS(=O)(=O)c1ccccc1)N1CCN(C(=O)c2ccco2)CC1,-0.876%,
COc1ccc(Cc2nnc(NC(=O)c3ccc(OC)cc3OC)s2)cc1,-7.06% [at 0.501 µM],
CCOc1cccc(C(=O)Nc2nnc(S(=O)(=O)N(C)c3ccc(C)cc3)s2)c1,5.27%,
CC(C)(C)c1cc(P(=O)(c2ccccc2)c2ccccc2)ccc1O,3.56% [at 102 µM],
COc1ccc(C(=O)Nc2ccc(C3(C#N)CCCC3)cc2)cc1OC,5.57% [at 0.501 µM],
CCOc1ccc(CCNC(=O)COC(=O)c2ccc(F)c(S(=O)(=O)N3CCOCC3)c2)cc1OCC,-4.3% [at 0.501 µM],
O=C(CSc1ccc(-c2ccccn2)nn1)Nc1ccccc1,-8.09% [at 102 µM],
COC(=O)C1CCN(C(=O)c2ccc3oc(Cc4ccc(Cl)cc4)nc3c2)CC1,25.1% [at 102 µM],
Cc1ccc(S(=O)(=O)N2CCCc3cc(NS(=O)(=O)c4cc(C)ccc4C)ccc32)cc1,-41.9%,
CC(=O)Nc1ccc(NC(=O)CCN2C(=O)C3CC=CCC3C2=O)cc1 (configuration not stated),-17% [at 12.7 µM],
O=S(=O)(c1ccccc1)c1nc(Cc2ccccc2)oc1N1CCOCC1,,7.08 µM (active)
COc1cccc(C2CC(c3cccs3)=NN2C(=O)CSC2=NCCS2)c1OC (configuration not stated),-1.42% [at 102 µM],
